Results on six compounds are retold here after PubChem BioAssay (EPA / NIEHS).

The term AC50 denotes the concentration giving half of the maximal activity seen.

Read-out in experiment [1]: UDP glucuronosyltransferase (UGT1A6), UGT1A6 (gene 54578)
Nature of the experiment: LTEA_HepaRG_UGT1A6: Life Technologies and Expression Analysis (LTEA) Assay for UDP glucuronosyltransferase (UGT1A6) using HepaRG (AID 2283539; active = hit-call score of the fitted dose curve at least 0.9, where 1 is the maximum; inactive = score below 0.9). The following applies: mRNA level, 48 h; actives raise or lower the signal. In short, it runs like this: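 Endpoint is UGT1A6 transcript induction or loss in a human liver cell line, quantified by TaqMan qRT-PCR 48 h after dosing. Concentrations ran from 100 uM downward in half-log steps in 0.5% DMSO; activity was fitted in both directions versus vehicle.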

Read-out in experiment [2]: X-box binding protein 1 (XBP1), XBP1 (gene 7494)
Nature of the experiment: LTEA_HepaRG_XBP1: Life Technologies and Expression Analysis (LTEA) Assay for X-box binding protein 1 (XBP1) using HepaRG (AID 2283540; active = hit-call score of the fitted dose curve at least 0.9, where 1 is the maximum; inactive = score below 0.9). The following applies: mRNA level, 48 h; actives raise or lower the signal. Summed up:
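Human HepaRG monolayers receive test chemical for 48 h across an eight-point half-log series starting at 100 uM. XBP1 mRNA gain or loss is scored against DMSO by qRT-PCR.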

Experiment [3] is described as follows: LTEA_HepaRG_LDH_cytotoxicity: Cytotoxicity Assessment in the Life Technologies and Expression Analysis (LTEA) Assay (AID 2283563).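 For AC50: LDH activity released into spent culture medium as a marker of cell death.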 Summed up: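 Human HepaRG hepatic cells are treated with test chemicals for 48 h at up to 100 uM in 0.5% DMSO. Cytotoxicity is scored from medium LDH against the vehicle control.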
Experiment [4] is described as follows: ATG_XTT_Cytotoxicity: Cytotoxicity Assessment in the Attagene TRANS-FACTORIAL HepG2 Assay (AID 2283584). In short, it runs like this: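 Transfect HepG2 with GAL4-UAS reporter units, dose compound, incubate 24 h, then measure viable cell number by XTT. Fit concentration response against DMSO baseline.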
Experiment [5] in a line: TOX21_p53_BLA_p2_viability: Viability Assessment in the Tox21 HCT-116 p53 Agonism Beta-lactamase Assay, Phase 2 (AID 2283591).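 Note: actives lower the ATP signal meaning cytotoxicity.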 In short, it runs like this: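 HCT116 p53-bla cells, 4000/well, dosed after 5 h plating (217-fold dilution of DMSO stocks) and incubated 16 h at 37C. Viability taken as cellular ATP by CellTiter-Glo luminescence after 30 min RT; signal loss marks cytotoxicity.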

Experiment [6] addresses Cellular tumor antigen p53 (Homo sapiens) (UniProt P04637). Nature of the experiment: TOX21_p53_BLA_p2_ratio: Tox21 HCT-116 p53 Agonism Beta-lactamase Assay, Ratio, Phase 2 (AID 2283592). In short, it runs like this: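 An inducible beta-lactamase reporter in HCT116 cells signals p53 pathway activation. After 16 h chemical exposure at 37C, cells load CCF4-AM substrate for 2 h at room temperature; activity is the cleaved/uncleaved emission ratio relative to DMSO.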

Experiment [7] can be described thus: TOX21_p53_BLA_p3_viability: Viability Assessment in the Tox21 HCT-116 p53 Agonism Beta-lactamase Assay, Phase 3 (AID 2283593).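 Note: cells exposed to compound for 16 h before reading.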 In short, it runs like this: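 HCT116 cells, 4000/well, dosed 5 h after plating by pin transfer (217-fold dilution from DMSO stock) and incubated 16 h at 37C, 5% CO2. Viability read as ATP luminescence with CellTiter-Glo after 30 min at room temperature.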

Experiment [8] has as its target Cellular tumor antigen p53 (Homo sapiens) (UniProt P04637). Nature of the experiment: TOX21_p53_BLA_p3_ratio: Tox21 HCT-116 p53 Agonism Beta-lactamase Assay, Ratio, Phase 3 (AID 2283596). In short, it runs like this:
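HCT116 p53-bla cells (4000/well) given compound in DMSO (217-fold dilution) after 5 h, incubated 16 h at 37C. CCF4-AM substrate 2 h at room temperature; 460/530 nm emission ratio, gain fitted against DMSO.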

Experiment [9] is described as follows: TOX21_p53_BLA_p4_viability: Viability Assessment in the Tox21 HCT-116 p53 Agonism Beta-lactamase Assay, Phase 4 (AID 2283597).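 Note: hits lower the luminescence signal meaning cytotoxicity.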 In short, it runs like this: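 Compound exposure of HCT116 cells lasts 16 h at 37C, 5% CO2, with DMSO stocks diluted 217-fold. Cellular ATP is then quantified by CellTiter-Glo luminescence after 30 min at room temperature.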
Experiment [10] addresses Cellular tumor antigen p53 (Homo sapiens) (UniProt P04637). Nature of the experiment: TOX21_p53_BLA_p5_ratio: Tox21 HCT-116 p53 Agonism Beta-lactamase Assay, Ratio, Phase 5 (AID 2283599). Summed up: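 HCT-116 p53-bla cells (4000/well) plated 5 h, dosed with compound (217-fold DMSO dilution) for 16 h at 37 C; CCF4-AM substrate 2 h at room temperature. Activity is the 460/530 nm emission ratio (405 nm excitation), fitted in gain-of-signal direction versus DMSO.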

Experiment [11] is described as follows: TOX21_p53_BLA_p5_viability: Viability Assessment in the Tox21 HCT-116 p53 Agonism Beta-lactamase Assay, Phase 5 (AID 2283600). Summed up: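 Counter-readout for cytotoxicity: ATP-dependent luminescence from CellTiter-Glo, read in the beta-lactamase wells after 30 min at RT, following a 16 h compound exposure at 37C.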
In experiment [12] the target is Cellular tumor antigen p53 (Homo sapiens) (UniProt P04637). Nature of the experiment: TOX21_p53_BLA_p4_ratio: Tox21 HCT-116 p53 Agonism Beta-lactamase Assay, Ratio, Phase 4 (AID 2283601). In short, it runs like this: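 HCT-116 p53 beta-lactamase reporter cells (4000/well) preincubated 5 h, then compound (217-fold dilution of DMSO stock) for 16 h at 37C. CCF4-AM substrate added 2 h at room temperature; 460/530 nm emission ratio fitted upward versus DMSO.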
Cellular tumor antigen p53 (Homo sapiens), sequence (P04637 whole entry, looked up): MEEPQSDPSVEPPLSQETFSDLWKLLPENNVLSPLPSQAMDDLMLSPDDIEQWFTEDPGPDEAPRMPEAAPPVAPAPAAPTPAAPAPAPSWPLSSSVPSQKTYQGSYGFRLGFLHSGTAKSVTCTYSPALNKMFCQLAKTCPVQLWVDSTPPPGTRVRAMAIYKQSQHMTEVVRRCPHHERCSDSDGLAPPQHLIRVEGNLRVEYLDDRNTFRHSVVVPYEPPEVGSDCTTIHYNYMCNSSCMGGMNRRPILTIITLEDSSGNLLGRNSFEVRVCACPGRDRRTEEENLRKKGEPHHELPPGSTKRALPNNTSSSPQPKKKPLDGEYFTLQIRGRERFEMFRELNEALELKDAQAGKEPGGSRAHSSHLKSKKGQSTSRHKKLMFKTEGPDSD

A short description of experiment [13]: Tanguay_ZF_120hpf_MORT_legacy: (Legacy) Oregon State University Tanguay Lab 120 Hour Post-fertilization zebrafish Assay for Mortality (AID 2283633).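 For AC50: fitted as increase in binary mortality versus DMSO negative control.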 In short, it runs like this: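 Mortality endpoint from a multiplexed whole-embryo zebrafish screen. Dechorionated wild-type embryos received compound at 6 hpf and remained under static exposure at 28C until 120 hpf, with death noted as a present/absent call.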

A short description of experiment [14]: Tanguay_ZF_120hpf_YSE_legacy: (Legacy) Oregon State University Tanguay Lab 120 Hour Post-fertilization zebrafish Assay for Yolk Sac Edema (AID 2283634).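 For AC50: actives raise the incidence of yolk sac edema above the DMSO baseline.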 In short, it runs like this:
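Readout: presence or absence of yolk sac edema at 120 hpf, fitted upward against DMSO controls. Exposure ran statically from 6 hpf in dechorionated embryos kept at 28C.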

Experiment [15] is described as follows: Tanguay_ZF_120hpf_AXIS_legacy: (Legacy) Oregon State University Tanguay Lab 120 Hour Post-fertilization zebrafish Assay for Body Axis Malformation (AID 2283635).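 For AC50: potency for an increased fraction of larvae scored with body axis malformation.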 Summed up:
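Static 6–120 hpf chemical exposure of dechorionated wild-type 5D zebrafish, one per well at 28C; morphology endpoint scored binary at 120 hpf relative to DMSO control.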

A short description of experiment [16]: Tanguay_ZF_120hpf_EYE_legacy: (Legacy) Oregon State University Tanguay Lab 120 Hour Post-fertilization zebrafish Assay for Eye Malformation (AID 2283636).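 Note: binary presence or absence of eye malformation scored by brightfield in 120 hpf larvae.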 In short, it runs like this:
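Dechorionated Tropical 5D zebrafish embryos, one per well from 6 hpf, static exposure to 120 hpf at 28C, 0.64% DMSO. Eye malformation scored present/absent by brightfield; dead embryos not scored.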

Experiment [17] is described as follows: Tanguay_ZF_120hpf_SNOU_legacy: (Legacy) Oregon State University Tanguay Lab 120 Hour Post-fertilization zebrafish Assay for Snout Malformation (AID 2283637). Summed up:
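Dechorionated tropical 5D wild-type zebrafish embryos exposed statically from 6 to 120 hpf at 28C, one per well, in 0.64% DMSO. Snout malformation scored as present/absent by brightfield at 120 hpf; dead embryos not scored.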

Experiment [18] is described as follows: Tanguay_ZF_120hpf_JAW_legacy: (Legacy) Oregon State University Tanguay Lab 120 Hour Post-fertilization zebrafish Assay for Jaw Malformation (AID 2283638).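 For AC50: active means more embryos with jaw malformation than DMSO controls.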 Summed up:
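Static waterborne exposure of dechorionated wild-type (Tropical 5D) zebrafish from 6 to 120 hpf at 28C, 0.64% DMSO vehicle; 5uM trimethyltin chloride served as positive control. Jaw morphology recorded as binary at 120 hpf.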

Experiment [19] in a line: Tanguay_ZF_120hpf_OTIC_legacy: (Legacy) Oregon State University Tanguay Lab 120 Hour Post-fertilization zebrafish Assay for Otic Vesicle Malformation (AID 2283639). In short, it runs like this:
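Tropical 5D wild-type zebrafish embryos were exposed statically in sealed, foil-covered plates at 28C until 120 hpf, with 0.64% (vol/vol) DMSO final. Otic vesicle malformation was scored present/absent by brightfield microscopy, with DMSO as baseline.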

Experiment [20] can be described thus: Tanguay_ZF_120hpf_PE_legacy: (Legacy) Oregon State University Tanguay Lab 120 Hour Post-fertilization zebrafish Assay for Pericardial Edema (AID 2283640).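 For AC50: potency for increased incidence of pericardial edema versus DMSO baseline.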 In short, it runs like this: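 Read-out is the presence or absence of pericardial edema at 120 hpf under brightfield, with gain of signal fitted against DMSO controls. Larvae (5D wild-type) were statically exposed at 28C with 0.64% final DMSO.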

Values joined by “and” are separate entries in the source; they are usually repeats but may differ in a detail not shown here. Equal values may be shown once. Results filed as inconclusive are left out. A structure can be active in one record and inactive in another. Active and inactive are the calls of the source. Rule for the calls, unless noted: active = hit-call score of the fitted dose curve at least 0.9, where 1 is the maximum; inconclusive = response in the unintended direction; inactive = score below 0.9.

`CC(=O)[C@H]1CC[C@H]2[C@@H]3CCC4=CC(=O)CC[C@]4(C)[C@H]3CC[C@]12C`: the half-maximal activity concentration (AC50) in [1] was 63.7 µM (active); in experiment [3], 35.8 µM (active). For the same compound, the compound was classed as inactive in experiment [2], in experiment [4], in experiment [5], in [6], in experiment [7] and in experiment [8]. In addition, the call in experiment [9], in experiment [10], in [11], in [12], in [13] and in [14] was inactive. The compound was classed as inactive in experiment [15], in experiment [16], in experiment [17], in experiment [18], in [19] and in experiment [20].

`CC(C)(c1ccc(O)cc1)c1ccc(O)cc1`: the compound was classed as inactive in experiment [1], in experiment [2], in [3], in [4], in experiment [5] and in experiment [6]. The call in [7], in experiment [8], in [9], in [10], in [11] and in [12] was inactive. Also, the compound was classed as inactive in experiment [13], in experiment [16], in experiment [18] and in experiment [19]. Moreover, the concentration at half-maximal activity (AC50) in [6] is 85.6 µM (active); in experiment [9], 85.1 µM (active); in [12], 75.9 µM (active); in experiment [13], 16.4 µM (active); in experiment [14] it was 41.7 µM (active) and 25.2 µM (active) and 38.1 µM (active); in experiment [15], 36.5 µM (active) and 64.9 µM (active) and 25.3 µM (active). In addition, the AC50 is 40 µM (active) and 40.1 µM (active) in [16]; 46.9 µM (active) and 47.9 µM (active) and 37.4 µM (active) in experiment [17]; 41.7 µM (active) and 36.1 µM (active) in experiment [18]; 40.5 µM (active) and 37.7 µM (active) in experiment [19]; 43.3 µM (active) and 34.9 µM (active) in experiment [20].

For `CCNc1nc(N)nc(Cl)n1`, the outcome in experiment [1], in experiment [2], in experiment [3], in experiment [6], in experiment [8] and in experiment [10] was inactive. The compound was classed as inactive in experiment [11], in [12], in experiment [13], in [14], in experiment [15] and in experiment [16]. The result in experiment [17], in experiment [18], in [19] and in experiment [20] was inactive.

For the compound `CCCCOC(=O)C(C)Oc1ccc(Oc2ccc(C(F)(F)F)cn2)cc1` (stereo unspecified), the result in [1], in [2], in experiment [3], in [5], in experiment [7] and in [8] was inactive. For the same compound, the result in [9], in experiment [10], in experiment [11], in experiment [12], in [13] and in experiment [14] was inactive. For the same compound, the compound was classed as inactive in experiment [15], in [16], in experiment [17], in [18], in experiment [19] and in [20].

Regarding `CCCCOCCOCCOCc1cc2c(cc1CCC)OCO2`, the result in experiment [1], in [2], in experiment [3], in experiment [16], in experiment [18] and in experiment [19] was inactive. For the same compound, the half-maximal activity concentration (AC50) in [13] is 5.13 µM (active); in [14] it was 28.3 µM (active); in experiment [15], 25.5 µM (active); in experiment [17] it was 7.01 µM (active); in experiment [20], 26.2 µM (active).

Take `COC(=O)c1ccc(I)cc1S(=O)(=O)NC(=O)Nc1nc(C)nc(OC)n1`: the compound was classed as inactive in experiment [1], in experiment [2], in experiment [3], in experiment [5], in experiment [6] and in experiment [7]. Besides, the outcome in experiment [9], in experiment [10], in [11], in [12], in experiment [13] and in [14] was inactive. For the same compound, the outcome in experiment [15] and in [20] was inactive.
